# Laboratory results: PubChem BioAssay
# Several values for one entry are separate records, joined by “and”; a condition that tells them apart may be missing. Equal entries are not always repeated. Activity calls are given as the source filed them. Unless noted, the rule behind the calls is not given here.
# Key:
# [1] = circadian clock period modulators, cell-based, LOPAC library, luminescence reporter (AID 2774); conditions: circadian reporter cells, at 7 µM, actives lie on both sides;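 note: values are relative to mean of DMSO wells on each plate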
# [2] = hESC survival regulators, cell-based (AID 493140); conditions: human embryonic stem cell survival screen; stronger effect = higher value;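 note: cells exposed to compounds for four days before counting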
# [3] = test system: Hepatitis C virus NS3 helicase; assay: HCV NS3 helicase inhibitors, primary screen, biochemical, fluorescence polarization, LOPAC1280 library (AID 687035; in the data active = inhibition above about 37%); conditions: Purified HCV NS3 helicase, Cy5-dT15 ssDNA binding fluorescence polarization; stronger effect = higher value; concentration not given here
# [4] = Cy5 fluorescence quenching or enhancement artefacts, artefact control for HCV NS3 helicase inhibitor project, biochemical, LOPAC1280 (AID 687037); conditions: Cy5-DNA-NS3h complex fluorescence interference counterscreen
# [5] = sensitizers of A549 cells to miR-34 induction, primary screen, imaging, A549 dox-inducible miR-34, nuclei and caspase counts (AID 1347080;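 active = compounds whose cell count with miR-34 switched on is under 0.7 times the count with it off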); conditions: A549 miR-34 inducible, Hoechst nuclei count, 48 h
# [6] = inhibitors of Cryptococcus chitosan production, flow cytometry, Cibacron Brilliant Red staining (AID 1347148); conditions: Cryptococcus neoformans chitosan, stronger effect = lower value; at 10 µM unless noted;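 note: compound exposure lasted three days at 37 degrees C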
# [7] = phospholipid biosynthesis inhibitors in animal cells, primary screen, cell-based, LOPAC library, screen 4 (AID 1347384); conditions: phospholipid biosynthesis inhibition screen, at 10 µM
# [8] = viability rescue of complex I mutant cybrids, primary screen, cell-based, galactose medium, ATP luminescence (AID 1645843;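 active = z-score of at least 1.8 in each of two replicates, scored against plate mean and spread of sample wells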;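 note: positive z means more ATP and so rescue of galactose-driven cybrid death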); conditions: complex I mutant cybrid cells, 72 h, stronger effect = higher value
# [9] = survival rescue of mitochondrial mutant cells in low glucose, primary screen, MELAS cybrids, Rieske KO mouse fibroblasts, CellTiter-Glo (AID 1508586;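 active = mean z-score across replicates of 1.96 or higher in either the MELAS or the Rieske mutant cell line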;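 note: z relative to plate mean and SD of compound and empty wells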)
# [10] = liver-stage malaria parasite growth inhibition, primary screen, cell-based, HepG2, luciferase luminescence, HepG2 viability (AID 624349; in the data active = parasite load remaining mostly below about 12%, no sharp cut-off; inactive = mostly above about 10%;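 note: 100% = mean of DMSO negative control wells on the same plate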); conditions: P. berghei liver stage in HepG2, luciferase luminescence, concentration not given here; parasite load remaining: stronger effect = lower value; viability: measured here: HepG2 viability without parasites
# [11] = stronger effect = lower value, cell number ratio, induced over uninduced
# [12] = measured here: relative caspase fold change +Dox/-Dox
# [13] = measured here: total cells with miR-34 induction, stronger effect = lower value
# [14] = measured here: total cells without miR-34 induction
# [15] = MELAS cybrid survival, CellTiter-Glo 48 h, stronger effect = higher value
# [16] = Rieske KO mouse fibroblast survival, CellTiter-Glo 72 h
smiles,measurement,setting,value
CC12C(=O)OC(=O)C1(C)C1CCC2O1 (stereo not drawn),period change,[1],-0.375 h (inactive)
same,survival,[2],0 (inactive)
same,inhibition,[3],0% (inactive)
same,fluorescence ratio (interference),[4],1 (inactive)
same,fold change,[5]; [11],1.31 (inactive) and 0.948 (inactive)
same,fold change,[5]; [12],1.51 and 0.943
same,cell count,[5]; [13],607 and 462
same,cell count,[5]; [14],465 and 488
same,fold fluorescence,[6],5.03 [at 254.8 µM] (inactive)
same,outcome,[7],inactive
same,z-score,[8],-1.43 (inactive)
CC(=O)OCOC(=O)CN(CC(=O)OCOC(C)=O)c1ccccc1OCCOc1ccccc1N(CC(=O)OCOC(C)=O)CC(=O)OCOC(C)=O,fold change,[5]; [11],1.04 (inactive) and 0.871 (inactive)
same,fold change,[5]; [12],1.07 and 0.533
same,cell count,[5]; [13],2560 and 5870
same,cell count,[5]; [14],2460 and 6740
same,fold fluorescence,[6],5.04 [at 65.4 µM] (inactive)
same,z-score,[9]; [15],-0.31 (inactive)
same,z-score,[9]; [16],0.894
CCCCCCCCCCCCCC(=O)OCC,fold change,[5]; [11],1.01 (inactive)
same,fold change,[5]; [12],1.49
same,cell count,[5]; [13],5310
same,cell count,[5]; [14],5240
CS(=O)(=O)Nc1ccc([N+](=O)[O-])cc1OC1CCCCC1,fold change,[5]; [11],0.816 (inactive) and 0.974 (inactive)
same,fold change,[5]; [12],1.1 and 1.38
same,cell count,[5]; [13],4510 and 5650
same,cell count,[5]; [14],5530 and 5800
same,fold fluorescence,[6],5.81 [at 159.1 µM] (inactive)
NCCNS(=O)(=O)c1cccc2c(Cl)cccc12,inhibition,[3],-2% (inactive)
same,fluorescence ratio (interference),[4],1 (inactive)
same,fold change,[5]; [11],1.01 (inactive) and 0.93 (inactive)
same,fold change,[5]; [12],0.86 and 1.13
same,cell count,[5]; [13],9070 and 4030
same,cell count,[5]; [14],9000 and 4330
same,fold fluorescence,[6],10.8 [at 175.6 µM] (inactive)
same,outcome,[7],inactive
same,z-score,[8],-0.845 (inactive)
O=C(CCc1ccc(O)c(O)c1)N[C@@H](CC(=O)OCc1ccccc1)C(=O)OCc1ccccc1,fold change,[5]; [11],1.01 (inactive)
same,fold change,[5]; [12],0.94
same,cell count,[5]; [13],6350
same,cell count,[5]; [14],6270
NC(=Nc1ccccc1)NC(=O)c1nc(Cl)c(N)nc1N,period change,[1],-0.435 h (inactive)
same,parasite load remaining,[10],58.8% (inactive)
same,viability,[10],98%
same,inhibition,[3],-2% (inactive)
same,fluorescence ratio (interference),[4],1 (inactive)
same,fold change,[5]; [11],1.04 (inactive) and 0.937 (inactive) and 0.841 (inactive)
same,fold change,[5]; [12],1.01 and 1.25 and 1.03
same,cell count,[5]; [13],5840 and 3000 and 8780
same,cell count,[5]; [14],5620 and 3200 and 10400
same,fold fluorescence,[6],5.89 [at 163.5 µM] (inactive)
same,outcome,[7],inactive
same,z-score,[9]; [15],1.28 (inactive)
same,z-score,[9]; [16],0.859
same,z-score,[8],-0.925 (inactive) and 0.595 (inactive)
CC/C=C\C/C=C\C/C=C\C/C=C\CCCCC(=O)OC,fold change,[5]; [11],0.976 (inactive)
same,fold change,[5]; [12],1.08
same,cell count,[5]; [13],5040
same,cell count,[5]; [14],5160
CCN(CC)CCCCCCCCOC(=O)c1cc(OC)c(OC)c(OC)c1,period change,[1],-0.085 h (inactive)
same,inhibition,[3],-4% (inactive)
same,fluorescence ratio (interference),[4],0.9 (inactive)
same,fold change,[5]; [11],1.02 (inactive) and 0.949 (inactive)
same,fold change,[5]; [12],0.695 and 1.09
same,cell count,[5]; [13],8240 and 4880
same,cell count,[5]; [14],8090 and 5140
same,fold fluorescence,[6],8.07 [at 126.4 µM] (inactive)
same,outcome,[7],inactive
same,z-score,[8],-0.285 (inactive)
O=c1oc(Cl)c(Cl)c2ccccc12,period change,[1],-0.015 h (inactive)
same,inhibition,[3],-3% (inactive)
same,fluorescence ratio (interference),[4],1 (inactive)
same,fold change,[5]; [11],1.11 (inactive) and 1.06 (inactive)
same,fold change,[5]; [12],1.14 and 0.927
same,cell count,[5]; [13],6300 and 1380
same,cell count,[5]; [14],5680 and 1300
same,fold fluorescence,[6],6.4 [at 232.5 µM] (inactive)
same,outcome,[7],inactive
same,z-score,[8],-1.02 (inactive)
CC/C=C\C/C=C\C/C=C\C/C=C\C/C=C\C/C=C\CCC(=O)NCCO,fold change,[5]; [11],0.934 (inactive)
same,fold change,[5]; [12],0.411
same,cell count,[5]; [13],5920
same,cell count,[5]; [14],6340
O=C(NCc1ccc(Cl)c(Cl)c1)O[C@H]1CCc2ccccc21,fold change,[5]; [11],1.02 (inactive)
same,fold change,[5]; [12],1.19
same,cell count,[5]; [13],5770
same,cell count,[5]; [14],5680
COc1cc2ncc(-c3ccccc3)nc2cc1OC,survival,[2],66.2 (inactive)
same,parasite load remaining,[10],37% (inactive)
same,viability,[10],96.9%
same,fold change,[5]; [11],0.803 (inactive) and 0.84 (inactive)
same,fold change,[5]; [12],1.43 and 0.498
same,cell count,[5]; [13],3060 and 6730
same,cell count,[5]; [14],3820 and 8010
same,fold fluorescence,[6],6 [at 187.8 µM] (inactive)
same,z-score,[9]; [15],0.0666 (inactive)
same,z-score,[9]; [16],1.44
CC/C=C\C/C=C\C/C=C\C/C=C\C/C=C\CCCC(=O)O,survival,[2],106 (inactive)
same,fold change,[5]; [11],0.976 (inactive) and 0.979 (inactive)
same,fold change,[5]; [12],0.982 and 0.878
same,cell count,[5]; [13],5680 and 5960
same,cell count,[5]; [14],5820 and 6080
same,fold fluorescence,[6],4.6 (inactive)
CCCCC/C=C\C/C=C\CCCCCCCCCC(=O)O,survival,[2],74.2 (inactive)
same,fold change,[5]; [11],0.992 (inactive) and 1.02 (inactive)
same,fold change,[5]; [12],0.988 and 0.888
same,cell count,[5]; [13],6110 and 5920
same,cell count,[5]; [14],6160 and 5820
same,fold fluorescence,[6],3.91 (inactive)
CCCCCCCC(=O)OC[C@H](CO)OC(=O)CCCCCCC,survival,[2],75.3 (inactive)
same,fold change,[5]; [11],1 (inactive) and 1.04 (inactive)
same,fold change,[5]; [12],1.36 and 0.811
same,cell count,[5]; [13],5210 and 5590
same,cell count,[5]; [14],5190 and 5400
same,fold fluorescence,[6],6.5 (inactive)
O=C(CCCCCc1ccccc1)c1nc2ncccc2o1,fold change,[5]; [11],1.06 (inactive)
same,fold change,[5]; [12],0.866
same,cell count,[5]; [13],5480
same,cell count,[5]; [14],5190
CC[N+](C)(CC)CCC[n+]1c(-c2ccccc2)c2cc(N)ccc2c2ccc(N)cc21,survival,[2],5.17 (inactive)
same,parasite load remaining,[10],62.2% (inactive)
same,viability,[10],92.5%
same,fold change,[5]; [11],0.82 (inactive) and 0.917 (inactive)
same,fold change,[5]; [12],1.46 and 1.13
same,cell count,[5]; [13],7160 and 5250
same,cell count,[5]; [14],8730 and 5720
same,fold fluorescence,[6],8.39 [at 120.6 µM] (inactive)
same,z-score,[9]; [15],-0.661 (inactive)
same,z-score,[9]; [16],1.71
